Measurements reported in PubChem BioAssay (NCATS).
Results filed as inconclusive are left out. Calls of active or inactive are those of the source. Unless noted, calls follow the shape of the dose curve; as a rule, active = well fitted curve in the direction sought with a large enough effect; inconclusive = small, poorly fitted or top-dose-only effect, or another doubt; inactive = no such curve, though single readings can be large; an effect the other way counts as inactive or inconclusive.

Tests used:
[1] = target: Thyrotropin receptor (Homo sapiens) (UniProt P16473); experiment: qHTS Assay for Antagonists of the Thyroid Stimulating Hormone Receptor (AID 488980); also: series mostly up to about 58 µM; 0% is about no effect
Method in brief: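 TSHR-transfected HEK293 cells (2000/well) in HEPES-buffered HBSS with 70 uM RO 20-1724 were stimulated with 4 nM TSH (EC80, final) in the presence of compound. cAMP was measured by HTRF competition after lysis and 30 min at RT.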

[2] = target: D(1A) dopamine receptor (Homo sapiens) (UniProt P21728); experiment: HTS Assay for Allosteric Agonists of the Human D1 Dopamine Receptor: Primary Screen for Agonists (AID 488981); also: 0% is about no effect
Method in brief: (§1)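 Tetracycline-induced HEK293 T-REx cells force-coupled to calcium signalling were incubated overnight at 30 C and dye-loaded at room temperature. Calcium flux over 180 s after compound addition flagged agonists; a further 180 s read after EC20 dopamine flagged potentiators.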

[3] = target: D(1A) dopamine receptor (Homo sapiens) (UniProt P21728); experiment: HTS Assay for Allosteric Agonists of the Human D1 Dopamine Receptor: Primary Screen for Antagonists (AID 488983);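 also: calcium flux response to an EC80 dopamine challenge measured with no-wash dye; % is scaled to controls: 0 for no effect and ±100 for the full control effect; nearly all actives have a fitted effect of over 65% in size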
Method in brief: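 Calcium-flux read-out in inducible HEK293 T-REx cells expressing D1, dye-loaded 30–90 min at room temperature. Kinetic reads: 180 s after compound (agonist phase), then 180 s after an EC80 dopamine challenge.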

[4] = Validation screen for small molecules that induce genotoxicity in human embryonic kidney (HEK293T) cells expressing luciferase-tagged ELG1 (AID 493106); also: potency is read from the fitted curve at half-maximal effect
Method in brief: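 ELG1-luciferase reporter readout (ONE-Glo, 30 min, room temperature) after 16 hr compound treatment at 37 °C of HEK293T cells at 2,000 per well. Rising luminescence flags genotoxic stress.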

[5] = target: ATPase family AAA domain-containing protein 5 (Homo sapiens) (UniProt Q96QE3); experiment: Validation screen for small molecules that inhibit ELG1-dependent DNA repair in human embryonic kidney (HEK293T) cells expressing luciferase-tagged ELG1 (AID 493107);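 also: series mostly up to about 46 µM; % is scaled to controls: 0 for no effect and ±100 for the full control effect; inhibitors lower the ELG1-luciferase luminescence signal; nearly all actives have a fitted effect of over 70% in size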
Method in brief: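 Luciferase read-out, ONE-Glo, 30 min at room temperature, follows 16 h co-exposure at 37 C of compound and the DNA-damaging agent 5-fluorouridine. Cells: HEK293T with ELG1-luciferase fusion, 2,000 per well, DMSO as vehicle.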

[6] = Nrf2 qHTS screen for inhibitors: Validation (AID 493153; active = well fitted inhibition curve with a large enough effect in the main read-out, with a control signal flat, not every such curve was filed as active; also: potency is read from the fitted curve at half-maximal effect); conditions: Potency: luciferase luminescence; viability change: measured here: cytotoxicity max response
Method in brief: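 Concentration-response on A549 ARE_Fluc reporter cells exposed 18-24 h at 37 C, 5% CO2. Cytotoxicity read first by CellTiter-Fluor fluorescence (Ex 405/Em 525), then Nrf2 inhibition by BugLite luminescence after 15 min.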

[7] = target: Galactokinase (Homo sapiens) (UniProt P51570); experiment: qHTS Validation Assay for Inhibitors of Human Galactokinase (GALK) (AID 493189); also: 0% is about no effect
Method in brief: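 GALK (5 nM) with 35 uM ATP and 100 uM galactose in HEPES pH 8.0 with MgCl2, NaCl, DTT and BSA. Reaction ran 1 h at room temperature. Residual ATP read by Kinase-Glo Plus luminescence.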

[8] = Validation screen for small molecules that induce DNA re-replication in SW480 colon adenocarcinoma cells (AID 504364); also: potency is read from the fitted curve at half-maximal effect
Method in brief: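 Image-based DNA content read-out: Hoechst stain 40 min, total nuclear fluorescence intensity (ex 405 nm, em 500-530 nm) after 48 h compound exposure of 250 SW480 cells/well at 37 C, 5% CO2, versus DMSO vehicle.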

[9] = target: phosphoglycerate mutase (Leishmania major) (UniProt Q4Q090); experiment: qHTS Validation Assay to Find Inhibitors of Phosphoglycerate Mutase (AID 504548); conditions: Potency: inhibition qHTS;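 also: end-point luminescence from Kinase-GloPlus after the PGAM reaction; series mostly up to about 58 µM; % is scaled to controls: 0 for no effect and ±100 for the full control effect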
Method in brief: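 L. major PGAM (1.25nM final) was added to substrate buffer and pinned compound, incubated 45 minutes at room temperature, then Kinase-GloPlus added; luminescence read after 10 minutes. Buffer: 100 mM TEA pH 7.6, 5 mM MgCl2, 0.01% Tween-20.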

[10] = target: Ubiquitin carboxyl-terminal hydrolase 1 (Homo sapiens) (UniProt O94782); experiment: Inhibitors of USP1/UAF1: Pilot qHTS (AID 504865); also: nearly all actives have a fitted effect of over 35% in size; also: potency is read from the fitted curve at half-maximal effect
Method in brief: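 USP1/UAF1 complex at 1 nM preincubated 15 min at room temperature with compound, then Ub-Rho substrate added at 150 nM final. Fluorescence (480/540 nm) read kinetically in 50 mM HEPES pH 7.8, 0.5 mM EDTA, 1 mM TCEP, 0.1 mg/ml BSA, 0.01% Tween-20.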

[11] = qHTS for Inhibitors of ATXN expression: Validation of Cytotoxic Assay (AID 588349); also: % is scaled to controls: 0 for no effect and ±100 for the full control effect
Method in brief: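 Cytotoxicity counter-screen: ATP-based luminescent viability (CellTiter Glo) after 72 hr exposure of HEK293 cells to a compound titration at 37 degrees C.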

[12] = qHTS for Inhibitors of ATXN expression: Validation (AID 588378); also: series mostly up to about 57 µM; % is scaled to controls: 0 for no effect and ±100 for the full control effect; nearly all actives have a fitted effect of over 75% in size
Method in brief: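 HEK293 cells carrying ATXN2-firefly luciferase reporter, treated with compound 24 h at 37 °C. Viability read first by CellTiter-Fluor (405/525 nm), then reporter expression by Bright-Glo luminescence; controls were a known ATXN2 expression inhibitor and a luciferase inhibitor.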

[13] = target: D(1A) dopamine receptor (Homo sapiens) (UniProt P21728); experiment: HTS Assay for Allosteric Agonists of the Human D1 Dopamine Receptor: Primary Screen for Potentiators (AID 488982); also: 0% is about no effect
Method in brief: as §1

[14] = target: Peptidyl-prolyl cis-trans isomerase NIMA-interacting 1 (Homo sapiens) (UniProt Q13526); experiment: qHTS Validation Assay to Find Inhibitors of Pin1 (AID 504536; active = well fitted inhibition curve with a large enough effect in the polarisation, with a control signal flat, not every such curve was filed as active; the % refers to the polarisation;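 also: 0% = full Pin1 enzyme wells and -100% = no-enzyme wells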)
Method in brief: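 Fluorescence polarization competition: compounds (titration) displace HiFluor-488-labeled Pin1-1b peptide from Pin1 (0.3 uM final) in pH 7.5 HEPES buffer with DTT, 10 min at room temperature; %Activity normalized to no-enzyme wells, curves fitted.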

[15] = target: Phosphoglycerate kinase, glycosomal (Trypanosoma brucei brucei) (UniProt P07378); experiment: qHTS Validation Assay to Find Inhibitors of Phosphoglycerate Kinase (AID 504547); also: potency is read from the fitted curve at half-maximal effect
Method in brief: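 In TEA buffer (100mM, pH 7.6) containing 5mM MgCl2 and 0.01% Tween-20, the GAPDH-coupled PGK reaction proceeded for 60 minutes at room temperature before a single luminescence reading using Kinase-Glo Plus.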

[16] = target: ATP-dependent 6-phosphofructokinase (Trypanosoma brucei brucei) (UniProt O15648); experiment: qHTS Assay to Find Inhibitors of T. brucei phosphofructokinase: hit validation (AID 492961);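 also: luminescence reports ADP formed as PFK phosphorylates fructose-6-phosphate with ATP; series mostly up to about 51 µM; % is scaled to controls: 0 for no effect and ±100 for the full control effect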
Method in brief: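 Percent activity derived from corrected luminescence, normalized between 0x and 1x enzyme controls, then fitted to concentration-response curves. Conditions: 1.25 nM PFK, 0.1 mM ATP, 0.5 mM F6P, 45 min RT.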

[17] = target: Estrogen receptor (Homo sapiens) (UniProt P03372); experiment: qHTS assay for small molecule agonists of estrogen receptor alpha signaling (AID 588514; calls by dose curve;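 also: 0% = vehicle only and 100% = reference agonist; nearly all actives have a fitted effect of over 70% in size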)
Method in brief: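 EC50 and efficacy came from Hill fits of beta-lactamase reporter signal (CCF4 dye, 2 h at room temperature) scaled between DMSO and 20 nM 17-beta-estradiol. Agonist mode: HEK293 ER-alpha-UAS-bla cells in charcoal/dextran-stripped serum medium, 18 h compound exposure at 37 C.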

[18] = target: Estrogen receptor (Homo sapiens) (UniProt P03372); experiment: qHTS assay for small molecule antagonists of estrogen receptor alpha signaling (AID 588513; active = well fitted curve in the direction sought with a large enough effect in the signal ratio, with a control signal flat, not every such curve was filed as active; the % refers to the signal ratio; also: % is scaled to controls: 0 for no effect and ±100 for the full control effect)
Method in brief: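 ER-alpha-UAS-bla GripTite HEK 293 cells in 2% charcoal/dextran-treated FBS medium; compounds titrated (1:2, duplicate), then stimulated with 0.5 nM 17-beta-estradiol for 18 h at 37C. CCF4 beta-lactamase fluorescence; Hill-fit IC50 and efficacy.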

[19] = target: Androgen receptor (Homo sapiens) (UniProt P10275); experiment: qHTS assay for small molecule agonists of androgen receptor signaling (AID 588515; active = well fitted curve in the direction sought with a large enough effect in the signal ratio, with a control signal flat; the % refers to the signal ratio; also: % is scaled to controls: 0 for no effect and ±100 for the full control effect); conditions: AR-UAS-bla HEK293, beta-lactamase ratio, agonist 16 h; stronger effect = higher value
Method in brief: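 Stimulation of an AR-responsive β-lactamase reporter in GripTite HEK293 cells was measured after 16 h compound exposure at 37 °C, via CCF4 fluorescence after 2 h RT. EC50 from Hill fits, normalized to R1881 at 30 nM.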

[20] = target: Androgen receptor (Homo sapiens) (UniProt P10275); experiment: qHTS assay for small molecule antagonists of androgen receptor signaling (AID 588516; active = well fitted curve in the direction sought with a large enough effect in the signal ratio, with a control signal flat, not every such curve was filed as active; the % refers to the signal ratio; also: % is scaled to controls: 0 for no effect and ±100 for the full control effect)
Method in brief: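 AR-UAS-bla GripTite HEK 293 cells (2000/well) treated with compound titrations plus 10 nM R1881 for 16 h at 37C. Beta-lactamase read by CCF4 FRET (460/530 nm); IC50 from Hill fits, normalized to R1881 and DMSO control wells.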

ATP-dependent 6-phosphofructokinase (Trypanosoma brucei brucei), sequence (O15648 whole entry, looked up): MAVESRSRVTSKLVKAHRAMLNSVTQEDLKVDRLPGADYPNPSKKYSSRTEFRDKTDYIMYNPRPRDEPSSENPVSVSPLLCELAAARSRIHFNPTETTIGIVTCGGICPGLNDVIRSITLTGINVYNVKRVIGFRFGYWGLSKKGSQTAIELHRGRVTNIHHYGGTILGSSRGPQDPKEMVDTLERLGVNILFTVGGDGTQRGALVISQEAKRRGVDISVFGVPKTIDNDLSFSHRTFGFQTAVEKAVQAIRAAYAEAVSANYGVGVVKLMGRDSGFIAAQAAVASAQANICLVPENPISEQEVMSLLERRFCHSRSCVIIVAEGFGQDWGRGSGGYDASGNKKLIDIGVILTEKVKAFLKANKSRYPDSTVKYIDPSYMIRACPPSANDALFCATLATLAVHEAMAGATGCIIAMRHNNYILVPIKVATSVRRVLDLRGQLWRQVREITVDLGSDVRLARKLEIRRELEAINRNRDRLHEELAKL
Thyrotropin receptor (Homo sapiens), sequence (P16473 whole entry, looked up): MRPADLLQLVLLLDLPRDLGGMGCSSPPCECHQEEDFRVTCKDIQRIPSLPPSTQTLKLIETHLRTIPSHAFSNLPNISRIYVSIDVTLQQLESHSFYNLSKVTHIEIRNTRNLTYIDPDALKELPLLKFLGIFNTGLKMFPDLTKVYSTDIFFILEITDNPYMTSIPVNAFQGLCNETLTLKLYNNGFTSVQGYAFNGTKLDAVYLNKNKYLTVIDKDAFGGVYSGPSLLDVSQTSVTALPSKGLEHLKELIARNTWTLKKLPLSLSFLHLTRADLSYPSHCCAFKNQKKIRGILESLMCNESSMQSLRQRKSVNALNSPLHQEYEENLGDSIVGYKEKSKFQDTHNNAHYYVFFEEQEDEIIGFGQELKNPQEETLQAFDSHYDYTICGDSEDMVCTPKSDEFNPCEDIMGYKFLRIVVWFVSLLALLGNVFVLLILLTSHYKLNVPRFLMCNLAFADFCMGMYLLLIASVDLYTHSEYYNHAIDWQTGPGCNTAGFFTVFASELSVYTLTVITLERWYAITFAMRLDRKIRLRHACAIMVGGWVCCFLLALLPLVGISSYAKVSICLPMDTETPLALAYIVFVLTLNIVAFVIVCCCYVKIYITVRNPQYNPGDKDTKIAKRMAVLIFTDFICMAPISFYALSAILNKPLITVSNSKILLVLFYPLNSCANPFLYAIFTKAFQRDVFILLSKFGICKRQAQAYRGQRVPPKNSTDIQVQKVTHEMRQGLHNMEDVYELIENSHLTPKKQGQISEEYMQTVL
Galactokinase (Homo sapiens), sequence (P51570 whole entry, looked up): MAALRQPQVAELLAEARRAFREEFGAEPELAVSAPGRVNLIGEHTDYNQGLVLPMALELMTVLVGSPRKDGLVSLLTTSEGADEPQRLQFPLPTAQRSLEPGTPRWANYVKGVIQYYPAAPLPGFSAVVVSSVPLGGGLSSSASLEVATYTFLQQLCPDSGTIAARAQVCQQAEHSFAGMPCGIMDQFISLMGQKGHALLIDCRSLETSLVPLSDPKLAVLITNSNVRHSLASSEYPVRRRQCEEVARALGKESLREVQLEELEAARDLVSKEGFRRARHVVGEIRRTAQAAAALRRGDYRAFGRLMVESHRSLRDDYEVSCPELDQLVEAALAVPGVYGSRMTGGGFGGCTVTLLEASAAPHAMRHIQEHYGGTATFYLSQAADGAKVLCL
ATPase family AAA domain-containing protein 5 (Homo sapiens), sequence (Q96QE3 whole entry, looked up, the tested form may be a part): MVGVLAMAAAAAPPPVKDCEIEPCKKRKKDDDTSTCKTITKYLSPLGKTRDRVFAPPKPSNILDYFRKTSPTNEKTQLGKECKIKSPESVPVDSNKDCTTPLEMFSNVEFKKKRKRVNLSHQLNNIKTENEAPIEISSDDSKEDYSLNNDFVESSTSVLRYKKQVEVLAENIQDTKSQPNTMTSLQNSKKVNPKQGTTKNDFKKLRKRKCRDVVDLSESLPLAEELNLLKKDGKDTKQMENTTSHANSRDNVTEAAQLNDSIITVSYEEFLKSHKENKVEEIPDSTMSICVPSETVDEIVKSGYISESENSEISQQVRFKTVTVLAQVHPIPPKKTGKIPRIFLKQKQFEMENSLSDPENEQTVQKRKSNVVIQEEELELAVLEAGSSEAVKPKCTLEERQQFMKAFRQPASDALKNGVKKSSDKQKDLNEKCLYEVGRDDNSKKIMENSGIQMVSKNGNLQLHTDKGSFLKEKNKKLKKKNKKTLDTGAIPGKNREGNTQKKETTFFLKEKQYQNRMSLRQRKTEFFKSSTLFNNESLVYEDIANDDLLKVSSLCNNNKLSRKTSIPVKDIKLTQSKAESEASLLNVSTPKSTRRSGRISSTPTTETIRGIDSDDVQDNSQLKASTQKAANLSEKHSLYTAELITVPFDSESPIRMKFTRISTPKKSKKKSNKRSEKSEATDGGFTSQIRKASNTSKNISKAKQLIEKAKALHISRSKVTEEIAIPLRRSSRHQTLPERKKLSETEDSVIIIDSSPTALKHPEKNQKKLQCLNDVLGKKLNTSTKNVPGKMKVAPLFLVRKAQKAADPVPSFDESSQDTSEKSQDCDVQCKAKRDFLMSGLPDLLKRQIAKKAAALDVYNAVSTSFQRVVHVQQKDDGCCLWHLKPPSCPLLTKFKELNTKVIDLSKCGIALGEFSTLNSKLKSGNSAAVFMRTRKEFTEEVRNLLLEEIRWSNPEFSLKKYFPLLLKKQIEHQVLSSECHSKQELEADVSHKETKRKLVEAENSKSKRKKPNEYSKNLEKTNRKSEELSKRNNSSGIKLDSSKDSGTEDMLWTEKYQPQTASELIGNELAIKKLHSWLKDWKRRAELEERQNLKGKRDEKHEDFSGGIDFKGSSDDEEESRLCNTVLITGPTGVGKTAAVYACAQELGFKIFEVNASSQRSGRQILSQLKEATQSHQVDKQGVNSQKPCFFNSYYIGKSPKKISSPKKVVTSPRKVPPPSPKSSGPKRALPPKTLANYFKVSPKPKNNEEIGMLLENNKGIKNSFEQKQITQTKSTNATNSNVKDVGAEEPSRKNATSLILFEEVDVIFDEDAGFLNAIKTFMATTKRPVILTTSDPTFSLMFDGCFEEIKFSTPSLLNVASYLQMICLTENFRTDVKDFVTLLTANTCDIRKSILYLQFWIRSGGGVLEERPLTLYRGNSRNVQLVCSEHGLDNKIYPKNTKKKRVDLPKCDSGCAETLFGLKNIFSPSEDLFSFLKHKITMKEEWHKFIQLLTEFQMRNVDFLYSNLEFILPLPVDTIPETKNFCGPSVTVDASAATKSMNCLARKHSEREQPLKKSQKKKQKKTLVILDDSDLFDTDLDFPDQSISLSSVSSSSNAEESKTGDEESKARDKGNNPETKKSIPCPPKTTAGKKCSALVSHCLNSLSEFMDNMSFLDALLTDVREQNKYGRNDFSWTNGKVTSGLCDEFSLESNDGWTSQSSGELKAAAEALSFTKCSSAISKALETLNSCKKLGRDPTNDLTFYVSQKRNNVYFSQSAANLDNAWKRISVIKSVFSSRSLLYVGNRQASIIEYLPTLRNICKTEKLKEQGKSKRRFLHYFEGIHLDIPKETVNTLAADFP
Phosphoglycerate kinase, glycosomal (Trypanosoma brucei brucei), sequence (P07378 whole entry, looked up): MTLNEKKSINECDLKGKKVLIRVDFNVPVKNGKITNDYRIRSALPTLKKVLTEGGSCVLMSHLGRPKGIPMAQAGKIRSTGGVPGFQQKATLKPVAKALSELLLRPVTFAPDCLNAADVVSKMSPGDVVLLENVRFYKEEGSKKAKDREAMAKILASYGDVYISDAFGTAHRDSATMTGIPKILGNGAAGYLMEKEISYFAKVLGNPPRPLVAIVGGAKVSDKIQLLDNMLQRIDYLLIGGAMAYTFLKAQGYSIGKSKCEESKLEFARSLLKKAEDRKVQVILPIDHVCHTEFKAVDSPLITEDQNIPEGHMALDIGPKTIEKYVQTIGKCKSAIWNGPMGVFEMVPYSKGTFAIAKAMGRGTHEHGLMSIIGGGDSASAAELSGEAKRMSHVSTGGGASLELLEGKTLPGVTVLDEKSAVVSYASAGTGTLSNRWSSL
phosphoglycerate mutase (Leishmania major), sequence (Q4Q090 1-553): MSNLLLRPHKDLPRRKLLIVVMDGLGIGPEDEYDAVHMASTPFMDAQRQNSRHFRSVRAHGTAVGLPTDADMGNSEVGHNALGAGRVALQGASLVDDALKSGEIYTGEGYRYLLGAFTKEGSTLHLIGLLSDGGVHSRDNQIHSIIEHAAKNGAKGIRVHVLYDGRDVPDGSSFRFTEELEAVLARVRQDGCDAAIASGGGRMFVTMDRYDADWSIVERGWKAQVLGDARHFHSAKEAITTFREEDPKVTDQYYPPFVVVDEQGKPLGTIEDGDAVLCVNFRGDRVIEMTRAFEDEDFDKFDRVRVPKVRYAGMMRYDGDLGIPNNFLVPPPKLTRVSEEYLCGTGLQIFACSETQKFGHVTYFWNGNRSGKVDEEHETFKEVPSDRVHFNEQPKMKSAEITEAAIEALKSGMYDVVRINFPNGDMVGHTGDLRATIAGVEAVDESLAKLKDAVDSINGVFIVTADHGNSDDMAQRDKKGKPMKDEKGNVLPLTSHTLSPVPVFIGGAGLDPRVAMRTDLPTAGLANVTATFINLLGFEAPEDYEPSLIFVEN
Estrogen receptor (Homo sapiens), sequence (P03372 whole entry, looked up): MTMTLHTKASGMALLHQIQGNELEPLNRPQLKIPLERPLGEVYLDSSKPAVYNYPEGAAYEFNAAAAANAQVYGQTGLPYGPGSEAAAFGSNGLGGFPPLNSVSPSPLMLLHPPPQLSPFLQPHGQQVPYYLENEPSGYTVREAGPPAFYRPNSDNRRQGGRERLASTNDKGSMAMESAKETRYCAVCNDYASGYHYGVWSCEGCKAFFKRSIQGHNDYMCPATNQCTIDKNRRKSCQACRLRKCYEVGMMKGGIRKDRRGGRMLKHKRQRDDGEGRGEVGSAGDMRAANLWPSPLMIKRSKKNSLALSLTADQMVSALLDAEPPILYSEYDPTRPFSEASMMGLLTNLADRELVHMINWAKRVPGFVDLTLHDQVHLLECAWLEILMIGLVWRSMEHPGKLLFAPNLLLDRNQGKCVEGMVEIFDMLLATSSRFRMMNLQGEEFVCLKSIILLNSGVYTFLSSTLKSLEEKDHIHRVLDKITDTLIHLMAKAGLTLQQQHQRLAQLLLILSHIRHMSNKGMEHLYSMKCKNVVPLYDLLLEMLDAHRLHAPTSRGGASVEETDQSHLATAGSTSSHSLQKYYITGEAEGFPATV

O=c1c(O)c(-c2ccc(O)cc2O)oc2cc(O)cc(O)c12
-13.4%: viability change [6]
active: Potency [10] 50.1 µM
inactive: outcome [1] | outcome [2] | Potency [3] | Potency [4] | outcome [5] | Potency [6] | outcome [7] | Potency [8] | Potency [9] | outcome [11] | Potency [12]

Oc1ccc(-c2nc(-c3ccc(F)cc3)c(-c3ccncc3)[nH]2)cc1
inactive: outcome [1] | outcome [2] | Potency [13] | Potency [3] | Potency [4] | outcome [7] | Potency [8] | outcome [14] | Potency [15] | Potency [9] | outcome [11] | Potency [12]

NNc1nncc2ccccc12
-2.74%: viability change [6]
inactive: outcome [1] | outcome [2] | Potency [13] | Potency [3] | outcome [16] | Potency [6] | outcome [7] | Potency [8] | outcome [14] | Potency [15] | Potency [9] | Potency [10] | outcome [11] | Potency [12]

CNC[C@H](O)c1ccc(O)c(O)c1
inactive: outcome [1] | Potency [13] | outcome [16] | Potency [4] | outcome [5] | Potency [6] | outcome [7] | Potency [8] | outcome [14] | Potency [9] | Potency [10] | outcome [11] | Potency [12] | outcome [17]
3.45%: viability change [6]

O=c1c(O)c(-c2cc(O)c(O)c(O)c2)oc2cc(O)cc(O)c12
inactive: outcome [1] | outcome [2] | Potency [13] | Potency [4] | outcome [5] | Potency [6] | outcome [7] | Potency [8] | Potency [9]
-7.68%: viability change [6]
active: Potency [15] 3.01 µM

Nc1nc(N)c(N=O)c(OCC2CCCCC2)n1
inactive: outcome [2] | Potency [13] | Potency [3] | outcome [5] | Potency [6] | outcome [14] | Potency [15] | Potency [9] | Potency [10] | Potency [12]
-2.98%: viability change [6]

CCN(CC)C(=S)SSC(=S)N(CC)CC
1.38%: viability change [6]
active: Potency [4] 18.3 µM | Potency [8] 0.206 µM
inactive: outcome [1] | Potency [6] | outcome [7] | outcome [14] | Potency [15] | Potency [9] | Potency [10] | outcome [18] | outcome [17] | activation [19] 6.34% | outcome [20]

Nc1ccn([C@@H]2O[C@H](CO)[C@@H](O)C2O)c(=O)n1 (stereo partly drawn)
inactive: outcome [2] | Potency [13] | Potency [3] | outcome [16] | Potency [4] | outcome [5] | outcome [14] | Potency [15] | Potency [9] | Potency [10] | outcome [11]

O=c1cc(N2CCOCC2)oc2c(-c3ccccc3)cccc12
-18.1%: viability change [6]
inactive: outcome [1] | outcome [2] | Potency [13] | Potency [3] | Potency [4] | outcome [7] | Potency [8] | outcome [14] | Potency [15] | Potency [9] | Potency [10] | outcome [11] | Potency [12]
active: Potency [6] 9.2 µM

COc1ccccc1N1CCN(CCN(C(=O)C2CCCCC2)c2ccccn2)CC1
inactive: outcome [1] | outcome [2] | Potency [13] | Potency [3] | Potency [4] | outcome [5] | outcome [7] | Potency [8] | outcome [14] | Potency [15] | Potency [9] | Potency [10] | outcome [11] | Potency [12]

COc1cc2c(cc1OC)C1CC(=O)C(CC(C)C)CN1CC2 (stereo not drawn)
inactive: outcome [2] | Potency [13] | Potency [3] | outcome [16] | Potency [6] | outcome [14] | Potency [15] | Potency [9] | Potency [10] | outcome [11] | Potency [12]
-5.87%: viability change [6]

NCCCCNCCCN
3.72%: viability change [6]
inactive: outcome [1] | outcome [2] | Potency [13] | Potency [3] | Potency [4] | Potency [6] | outcome [7] | Potency [8] | outcome [14] | Potency [15] | Potency [9] | Potency [10] | outcome [11] | Potency [12]
